Experimental data published in PubChem BioAssay (NCI).
About 83,000 compounds went through this panel and 20% of them were active in at least one assay; those are over-represented in the sample as a whole.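 Testing used 96-well plates and a 48-hour single-concentration exposure. Example: -40 means 40% of the starting cells died.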 Active and inactive are the calls of the source. Rule for the calls: active = growth percent below 10; inactive = the rest.

Test system: HL-60(TB) leukemia
Assay: NCI-60 one-dose screen, 48 h (100 = growth as untreated, 0 = no growth, -100 = all killed)
Details: 10 µM unless noted

Compound | growth
CC(C)(C)N1CC(OC(N)=O)C1 | 110% (inactive)
COc1ccc(-c2nc3ccccc3n3cccc23)cc1 | 104% (inactive)
COc1ccc(C2[C@@H](Cl)C(=O)N2c2cc(OC)c(OC)c(OC)c2)cc1Cl (stereo not given in full) | -30.3% (active)
Clc1ccc2c(NCCNc3nc(Cl)nc4ccccc34)ccnc2c1 | -67% (active)
O=c1c2cc(F)ccc2sc2c(N3CCNCC3)nc3ccccc3c12 | -52% (active)
CCCCc1oc2ccccc2c1C(=O)c1cc(I)c(OCCN(CC)CC)c(I)c1 | -62.9% (active)
Cc1ccc(NC(=O)CCl)cc1Cl | 106% (inactive)
COC(=O)c1cc(-c2ccccc2)[nH]c1N/N=C/c1c(Cl)cccc1Cl | -42.9% (active)
O=C(N/N=C/c1cc2ccccc2c2ccccc12)c1cc(O)c(O)c(O)c1 | 39.9% (inactive)
Nc1ccc(S(=O)(=O)Nc2cc(I)cc(I)c2)cc1 | -75% (active)
Oc1c(I)cc(-c2nc3ccccc3s2)cc1CN(Cc1ccccn1)Cc1ccccn1 | 2.06% (active)
CC(=O)CC1CCCC1c1ccc2ccccc2c1 (stereo not given) | 101% (inactive)
N#C/C(=C\c1ccc(-c2ccc(Br)cc2)o1)c1nc(-c2cccs2)cs1 | 92.7% (inactive)
Cn1c(-c2c(N)n(Cc3cccnc3)c3nc(C#N)c(C#N)nc23)nc2ccccc21 | 50.3% (inactive)
CCN(C)c1ccccc1 | 100% (inactive)
O=c1[nH]c2c(ccc3cnccc32)c2c1CCC2 | 13.4% (inactive)
CC(=O)Cc1nsc(NC(=O)c2ccoc2COc2ccccc2)n1 | 98.5% (inactive)
COc1ccc(C(=O)c2cc3c(N)c(C(=O)Nc4ccccc4)sc3nc2C)cc1 | -46% (active)
Cc1cc(Br)c2nsnc2c1[N+](=O)[O-] | 37.7% (inactive)
CCCCC/C(=C\c1ccccc1)C1OC(C)C(C)O1 (stereo not given) | 115% (inactive)

Compound | growth
NS(=O)(=O)c1ccc(CCn2c(SCC(=O)N/N=C/c3cccnc3)nc3ccccc3c2=O)cc1 | 80.4% (inactive)
O=C1Cc2cc(O)ccc2O1 | 100% (inactive)
c1ccc([I+]c2ccccc2)cc1 | 52% (inactive)
COc1ccc(C(=O)N=Nc2c(O)n(C)c3ccccc23)cc1 | 99.4% (inactive)
COc1ccc(N2CCN(Cc3cc(C(=O)/C=C/c4c[nH]c5ccccc45)ccc3O)CC2)cc1 | 99.9% (inactive)
Cc1ccc(Cl)cc1Nc1nc(C(F)(F)F)ccc1C(=O)N/N=C/c1c(Cl)cccc1Cl | 17.3% (inactive)
O=C1CSC(=S)N1CCc1ccc(O)cc1 | 92% (inactive)
COc1cccc(C(=O)NCCCNc2cc(-c3cn(-c4ccccc4)nc3-c3cccc(OC)c3)ccn2)c1 | 22.7% (inactive)
Nc1cccc(S(=O)(=O)c2cccc(N)c2)c1 | -10.6% (active)
COc1cccc(NC(=O)OC(C)C)c1 | 72.7% (inactive)
COC(=O)c1nc(-c2ccccc2)oc1S(=O)(=O)N1CCCC(C)C1 (stereo not given) | 15% (inactive)
Cc1ccc(OCCOCCOCCOCCOc2ccc(C)n(O)c2=S)c(=S)n1O | -7.44% (active)
CCOC(=O)c1noc2c1CCc1c-2cn(Cc2ccc(OC)cc2)c1-c1cc(OC)c(OC)c(OC)c1 | -25.5% (active)
COc1ccc2c(c1)NC(=O)CN2c1nc(NC2CC2)nc2ccccc12 | -5.55% (active)
C=CCc1c2c(c(OC)c3ccoc13)C(=O)/C(=C/c1ccccc1OC)O2 | 68.8% (inactive)
CC1=C(O)C(=O)C(c2c(C)cc(C)c(Br)c2C)=C(O)C1=O | 53.4% (inactive)
COc1ccc2cc(-c3nc4ccc(C)cn4c3NCc3ccco3)c(=O)[nH]c2c1 | 67.5% (inactive)
O=c1c2ccccc2n2cnc3ccc(Cl)c1c32 | 82.6% (inactive)
Cc1cccc(/C=N/Nc2cc(C)c3cccc(C)c3n2)n1 | 83.1% (inactive)
COc1ccc2c(c1)c(-c1nonc1-c1cn(C)c3ccccc13)cn2C | 2.88% (active)
